Bioassay records (PubChem BioAssay)
D2 PAM-1: D2 dopamine receptor (human) potentiation; P14416; HEK293 T-REx D2, calcium flux, EC20 dopamine potentiation; AID 485347; potentiation, % at 10 µM; 0.34% of 340,000 active;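 active = potentiation over 3 SD above the plate norm, cut at about 30% in these data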; note: 0% is about no effect
Target sequence (P14416 whole entry, looked up): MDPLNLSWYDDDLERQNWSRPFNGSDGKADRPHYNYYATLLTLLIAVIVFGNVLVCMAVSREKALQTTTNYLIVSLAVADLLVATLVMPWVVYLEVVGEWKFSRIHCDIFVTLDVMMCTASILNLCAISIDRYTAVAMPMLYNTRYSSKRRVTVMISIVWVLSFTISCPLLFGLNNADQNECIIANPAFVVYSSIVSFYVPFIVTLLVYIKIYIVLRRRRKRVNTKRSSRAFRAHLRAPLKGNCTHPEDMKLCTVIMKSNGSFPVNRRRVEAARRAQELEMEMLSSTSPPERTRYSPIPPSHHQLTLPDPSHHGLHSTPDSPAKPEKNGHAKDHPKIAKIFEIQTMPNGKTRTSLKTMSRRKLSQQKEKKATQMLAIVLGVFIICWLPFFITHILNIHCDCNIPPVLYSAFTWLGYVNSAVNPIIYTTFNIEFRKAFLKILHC
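Potentiation of an EC20 dopamine calcium response is measured in a force-coupled, tetracycline-inducible Hek293 Trex D2 line. Compound-only kinetic reads over 180 s flag agonists before dopamine addition.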
D2 ag-1: human D2 receptor agonism in beta-arrestin assay; P14416; DiscoveRx PathHunter D2 beta-arrestin, luminescence, 90 min; 100% = 57 uM dopamine signal; activation, % (no concentration beside the values); 0.084% of 360,000 active; in the data active = activation above about 40%
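Agonist mode: compounds alone added to overnight-plated D2 PathHunter cells for 90 min at 37 C, with 57 uM final dopamine (EC100) defining full response. Beta-arrestin recruitment detected by chemiluminescent reagent, read after 1 h at ambient temperature.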
D2 antagonist: antagonizes the human D2 dopamine receptor; 2% of 340,000 active; inhibition, % at 10 µM; P14416; HEK293 TREx D2 cells, calcium flux, dopamine EC80; in the data active = inhibition above about 30%; inactive = below that, where a call was filed; note: 0% is about no effect
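Tetracycline-induced HEK293 T-REx cells expressing D2 force-coupled to calcium signalling were dye-loaded, exposed to compound for 180 s, then challenged with an EC80 of dopamine; calcium flux was followed kinetically for a further 180 s.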
D2 PAM-2: positive allosteric modulators of human D2 dopamine receptor. P14416. DiscoveRx D2 beta-arrestin cells, luminescence, 90 min; 100% = 57 uM dopamine signal. potentiation, % (concentration not given with the values). 0.23% of 360,000 active. AID 624464; in the data active = potentiation above about 50%
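PathHunter beta-arrestin assay in DiscoveRx D2 cells. Compounds were added with an EC20 of dopamine (50 nM final) for 90 min at 37 deg C. Luminescence was read 1 h after detection reagent, with 57 uM dopamine as the EC100 control.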
LDHA inh: blocks human lactate dehydrogenase A; purified LDHA, NADH/diaphorase-resazurin fluorescence; stronger effect = lower value; activity change, % (values are at about 110 or 230 µM); 0.15% of 480,000 active; AID 1347041; in the data active = activity change below about -30%;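 note: plate controls were DMSO wells for no effect and wells without enzyme for full effect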
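Remaining NADH was detected by diaphorase (0.133 mg/mL) converting 37 µM resazurin to fluorescent resorufin, read at 0 and 20 minutes. The preceding 5-minute room-temperature reaction used 2 nM LDHA, 0.2 mM sodium pyruvate and 0.06 mM NADH at pH 7.4.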
D2 ag-2: D2 dopamine receptor (human) agonism; P14416; HEK293 T-REx D2 cells, calcium flux agonist mode; activation, % at 2 µM; 0.53% of 340,000 active; AID 485358;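 active = activation over 3 SD above normal in the single-dose calcium agonist read, cut at about 30% in these data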; note: 0% is about no effect
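Agonism is scored from calcium flux in a force-coupled, inducible HEK293 cell line expressing D2, read kinetically for 180 s after compound addition against dopamine controls.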
* = called active by the depositor; ? = inconclusive; . = no result shown. This is a sample that favours compounds with a hit; in the whole collection about 2.1% have one here.

SMILES	D2 PAM-1	D2 ag-1	D2 antagonist	D2 PAM-2	LDHA inh	D2 ag-2
Cc1ccccc1NC(=S)N1CCCC(c2nc3ccccc3[nH]2)C1 (stereo not given)	-1	-6	32*	-21	-7	0
CCC(C(=O)O)N1C(=O)c2ccccc2C1=O (stereo not given)	5	0	37*	1	-12	0
CCCOP(=O)(OCCC)c1nc(-c2ccccc2)oc1NC	.	.	.	.	-7	.
COc1ccc(CNC(=O)c2ccccc2OC(F)F)cc1C(=O)O	.	.	.	.	-2	.
N/C(=N\OC(=O)c1cccc(F)c1)c1cccc([N+](=O)[O-])c1	.	?	.	85*	-12	.
Cc1[nH]c2ccccc2c1C1C(c2ccccc2)=NN=C(C(C)C)N1O (stereo not given)	31*	1	6	12	-7	0
COc1ccc(NC(=O)C2=C(C)NC(=O)NC2c2cccc(OC)c2OC)c(OC)c1 (stereo not given)	12	2	5	14	3	0
Cc1cc(C)cc(NC(=O)N2CCc3cc(S(=O)(=O)N4CCC(C)CC4)ccc32)c1	.	.	.	.	2	.
COc1ccc(C(CNC(=O)c2ccc(-c3ccccc3Cl)o2)N2CCCC2)cc1 (stereo not given)	.	-1	.	-22	-4	.
COc1ccccc1N1CCN(CC(O)COc2ccc3c(c2)CCC3)CC1 (stereo not given)	-20	2	80*	-34	4	23
CC(C)(Oc1ccc(Cl)cc1)C(=O)N1CCN(c2ccccn2)CC1	2	-3	43*	-20	-6	-1
C/C(=N\NC(=O)c1ccccc1F)c1cccc(NC(=O)c2ccccc2)c1	-4	0	-19	14	-1	-1
Cc1cc2oc(=O)cc(CSc3nnc(-c4cccs4)o3)c2cc1C(C)C	-9	-3	36*	1	1	0
CCOC(=O)c1sc(-c2ccc3c(c2)OCCO3)cc1NC(=O)c1ccco1	.	.	.	.	2	.
Cc1cnc(C(=O)Oc2ccc(C#N)cc2)cn1	.	.	.	.	-4	.
Cc1cc(C)c(N=Cc2c(O)n(-c3nccs3)c(=O)c3ccccc23)c(C)c1	-27	-3	41*	-33	-1	1
Cn1c(=O)c2ccccc2n(CC(=O)NCCC2=CCCCC2)c1=O	-10	2	41*	-3	-5	0
CC[N+](C)(CC)CCCOC(=O)C1(c2ccccc2)CCCC1	.	.	.	.	4	.
O=C1CN=C(Nc2ccccc2Cl)N1c1ccccc1	-5	-5	36*	1	-2	2
CCN(CC(=O)Nc1c(F)cccc1F)C(=O)Cc1c(C)nc2ccccc2c1C	0	-6	4	-9	-7	0
CCCCCc1cc(=O)oc2c(C(CCN3CCN(c4ccccc4)CC3)c3ccc(N(C)C)cc3)c(OC)cc(OC)c12 (stereo not given)	4	1	21	-18	0	7
O=C(CSc1ncnc2nc[nH]c12)Nc1cc(Cl)ccc1Cl	.	.	.	.	-38*	.
O=C(COc1ccc(Cl)cc1)Nc1ccc2c(c1)CCC2	-23	-2	39*	-22	-3	1
Cn1c(CS(=O)Cc2c(Cl)cccc2Cl)nnc1SCc1ccc(Cl)cc1 (stereo not given)	11	0	31*	-10	-2	-1
COCCCN(C(=O)Cc1coc2cc(C)c(C)cc12)c1c(N)n(Cc2ccccc2)c(=O)[nH]c1=O	5	-1	48*	-2	-3	0
SMILES	D2 PAM-1	D2 ag-1	D2 antagonist	D2 PAM-2	LDHA inh	D2 ag-2
COc1ccccc1C1SCCN1S(=O)(=O)c1cccc(C(F)(F)F)c1 (stereo not given)	-2	-1	47*	-8	-7	1
CCC(C)(C)C1CCC(NC(=S)NCc2ccc(F)cc2)CC1 (stereo not given)	.	.	.	.	-3	.
CC[n+]1ccc(/C=C/c2ccc(N(C)C)cc2)c2ccccc21	.	-8	.	-34	-1	.
O=C(O)C1=CC(=C(c2ccc(O)c(C(=O)O)c2)c2ccc(O)c(C(=O)O)c2)C=CC1=O	-15	.	17	.	-75*	2
N/C(=N\OC(=O)c1ccc2c(c1)OCO2)c1cccnc1	-5	?	-5	79*	-6	0
Nc1cc(-c2ccccc2)ccc1O	3	?	8	98*	2	0
CC(C)NC(=O)CCCn1cc([N+](=O)[O-])cn1	3	-2	5	-7	-12	3
Cc1cc(=O)oc2cc(NC(=O)Cc3ccc(Cl)cc3Cl)ccc12	.	.	.	.	-19	.
COc1ccc(/C(O)=C2/C(=O)C(=O)N(CCCN3CCOCC3)C2c2ccc(OC)cc2)cc1 (stereo not given)	6	-3	4	-3	-3	0
O=C(c1ccco1)[C@@H]1[C@@H]2C(=O)N(c3ccc(F)cc3)C(=O)[C@@H]2[C@H]2C=Cc3ccccc3N21	12	-1	43*	-1	-3	1
COc1ccc(NC(=S)N(CCCN2CCC(C)CC2)Cc2cccs2)cc1Cl	-8	-3	5	-22	-3	0
CC(NC(=O)COC(=O)C1=NN(c2ccccc2)C(=O)CC1)c1ccccc1 (stereo not given)	-5	-4	-7	3	-2	0
COc1ccc(NC2=C(C(C)=O)C(c3ccc(OC)cc3)C(C(C)=O)C(C)(O)C2)cc1 (stereo not given)	14	5	6	-4	-4	0
CN1CCN(CCC=C2c3ccccc3Sc3ccc(S(=O)(=O)N(C)C)cc32)CC1	-17	1	77*	-3	-14	1
Cc1cccc(-c2cc(C(=O)Nc3cccc(C)n3)c3ccccc3n2)c1	.	.	.	.	0	.
CN(C(=O)COC(=O)c1nc(-c2ccccc2)n(-c2ccccc2)n1)C1CCS(=O)(=O)C1 (stereo not given)	1	-2	-1	3	-2	-1
CC(OC(=O)c1ccc([N+](=O)[O-])o1)C(=O)Nc1nc(-c2ccc(F)c(F)c2)cs1 (stereo not given)	-6	7	3	66*	5	0
O=C(NC(=S)N1CCN(C/C=C/c2ccccc2)CC1)c1c(F)cccc1F	-3	-3	-12	-7	-11	0
Cc1ccn2c(NC3CCCC3)c(-c3ccncc3)nc2c1	30*	-2	-15	9	-2	-1
Cc1cc(NC(=O)c2ccc3c(c2)C(=O)N(C2CCCCC2)C3=O)no1	-5	-1	56*	0	2	0
COc1cc(/C=C(/C#N)C(=O)c2ccccc2C)cc(Cl)c1O	.	.	.	.	22	.
CN(C)C(=O)CN1CCN(C(C(=O)O)c2c[nH]c3ccc(OCC#N)cc23)CC1 (stereo not given)	.	.	.	.	-6	.
OCCN1CCN(C(=S)c2ccc(Br)cc2)CC1	-7	-3	55*	-11	-1	0
c1ccc(CSc2ncn[nH]2)nc1	-4	-2	42*	-5	-14	1
